Results taken from PubChem BioAssay (Tox21).
A number with no mark means an inactive call. Records with an inconclusive call do not appear. Where a call stands in place of a potency, no number is given. The source made the active and inactive calls. The call rests on the fitted dose curve.

How the values were obtained:
[1] = molecular target: Acetylcholinesterase (Homo sapiens) (UniProt P22303); assay: Acetylcholinesterase (AChE) small molecule antagonists: colormetric cell-based qHTS assay (AID 1347395); conditions: SH-SY5Y cells AChE activity, colorimetric (Ellman); series mostly up to 115 µM; further: nearly all actives have a fitted effect of over 30% in size; further: potency means the concentration at half of the fitted maximal effect
Method in brief: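 Cells (SH-SY5Y, 2,000 per well) are seeded and left overnight at 37 C. Compound is added for 30 min, then DTNB and acetylthiocholine for a further 90 min at 37 C before absorbance-based thiocholine detection.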

[2] = molecular target: Acetylcholinesterase (Homo sapiens) (UniProt P22303); assay: Acetylcholinesterase (AChE) small molecule antagonists: enzyme-based qHTS assay (AID 1347397); conditions: Potency: AChE enzyme activity inhibition; outcome: AChE enzyme activity inhibition; series mostly up to 115 µM; further: nearly all actives have a fitted effect of over 55% in size; further: potency means the concentration at half of the fitted maximal effect
Method in brief: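 Tox21 library chemicals are tested in qHTS format against recombinant human AChE. The enzyme, dispensed at 50 mU/mL, sits with compound for 30 min at room temperature. A DTNB–acetylthiocholine cocktail follows, and colour is read after 10 min.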

[3] = molecular target: Acetylcholinesterase (Homo sapiens) (UniProt P22303); assay: Acetylcholinesterase (AChE) small molecule antagonists: fluorescence cell-based qHTS assay (AID 1347398); conditions: SH-SY5Y cells; Potency: AChE activity; outcome: AChE activity; series mostly up to 115 µM; further: nearly all actives have a fitted effect of over 50% in size; further: potency means the concentration at half of the fitted maximal effect
Method in brief: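 Cellular AChE inhibition: SH-SY5Y cells treated with test chemical for 30 min at 37 C, then acetylthiocholine hydrolysis followed over 40 min at room temperature via thiocholine-reactive Thiolite Green fluorescence (490/520 nm).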

[4] = molecular target: Acetylcholinesterase (Homo sapiens) (UniProt P22303); assay: Acetylcholinesterase (AChE) small molecule antagonists: enzyme-based qHTS assay with human liver microsomes (AID 1347399); conditions: Potency: qHTS inhibition; outcome: qHTS inhibition; series mostly up to 115 µM; further: nearly all actives have a fitted effect of over 60% in size
Method in brief: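 Recombinant human AChE (50 mU/mL in the enzyme mix) and human liver microsomes (0.25 mg/mL final) were preincubated with compound and NADPH (0.25 mg/mL final) for 30 min at 37 C. Acetylthiocholine/DTNB was then added; thiocholine was read colorimetrically after 10 min at room temperature.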

Acetylcholinesterase (Homo sapiens), sequence (P22303 whole entry, looked up): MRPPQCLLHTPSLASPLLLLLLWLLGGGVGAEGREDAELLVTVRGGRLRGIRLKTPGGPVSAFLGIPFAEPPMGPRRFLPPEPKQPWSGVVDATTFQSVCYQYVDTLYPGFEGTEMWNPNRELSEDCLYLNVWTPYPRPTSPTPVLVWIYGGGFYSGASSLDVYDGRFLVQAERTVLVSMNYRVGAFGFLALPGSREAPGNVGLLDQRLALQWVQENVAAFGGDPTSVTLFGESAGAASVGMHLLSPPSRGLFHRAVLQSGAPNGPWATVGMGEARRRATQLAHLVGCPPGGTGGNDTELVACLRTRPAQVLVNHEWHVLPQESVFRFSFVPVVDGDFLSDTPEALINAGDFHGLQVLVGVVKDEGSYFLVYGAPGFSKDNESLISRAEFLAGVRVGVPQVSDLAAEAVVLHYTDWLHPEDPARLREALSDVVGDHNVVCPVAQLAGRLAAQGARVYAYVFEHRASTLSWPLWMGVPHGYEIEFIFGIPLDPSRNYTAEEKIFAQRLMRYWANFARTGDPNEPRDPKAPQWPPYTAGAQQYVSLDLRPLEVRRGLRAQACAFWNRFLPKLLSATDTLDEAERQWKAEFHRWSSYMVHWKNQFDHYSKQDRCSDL

Structure (SMILES) | activity, negative = inhibition [1] | activity change, negative = inhibition [2] | activity change, negative = inhibition [3] | activity change, negative = inhibition [4] | Potency [1] | Potency [2] | Potency [3] | Potency [4]
CN(C)c1ccc(/C=C/c2ccc([N+](=O)[O-])cc2)cc1 | 3.64% [at 10.5 µM] | 1.35% [at 10.5 µM] | 4.62% [at 10.5 µM] | 1.54% [at 10.5 µM] | – | – | – | –
Cc1ccc2oc(=O)ccc2c1 | – | – | – | – | inactive | inactive | inactive | inactive
O=S(=O)(O)c1ccc(O)c2ncccc12 | – | – | – | – | inactive | inactive | inactive | inactive
CCCC(=O)c1ccccc1 | – | – | – | – | inactive | inactive | inactive | inactive
c1ccc(SSc2ccccc2)cc1 | – | – | – | – | inactive | inactive | inactive | inactive
CCCC(=O)OCC(COC(=O)CCC)OC(=O)CCC | – | – | – | – | inactive | inactive | inactive | inactive
C/C(CC(C)C)=N\O | – | – | – | – | inactive | inactive | inactive | inactive
CC(=O)CC(=O)Nc1ccccc1 | – | – | – | – | inactive | inactive | inactive | inactive
Cc1cnccn1 | – | – | – | – | inactive | inactive | inactive | inactive
O=C(NC(Cc1cc(=O)[nH]c2ccccc12)C(=O)O)c1ccc(Cl)cc1 (stereo not given) | – | – | – | – | inactive | inactive | inactive | inactive
COC(=O)CCS | – | – | – | – | inactive | inactive | inactive | inactive
c1cnc(N2CCN(Cc3ccc4c(c3)OCO4)CC2)nc1 | – | – | – | – | inactive | inactive | inactive | inactive
CCc1c(C)cc(N)c(CC)c1N | – | – | – | – | 39.9 µM (active) | 71 µM (active) | 39.9 µM (active) | inactive
CC1=CC[C@@H](C(C)(C)O)CC1 | – | – | – | – | inactive | inactive | inactive | inactive
CC(CC(C#N)(c1ccccc1)C(C)C)N(C)C (stereo not given) | – | – | – | – | inactive | inactive | inactive | inactive
COC(c1ccccc1)(c1ccccc1)[C@H](Oc1nc(C)cc(C)n1)C(=O)O | – | – | – | – | inactive | inactive | inactive | inactive
O=C(O)Cc1cccc2ccccc12 | – | – | – | – | inactive | inactive | inactive | inactive
CCN(CCO)CCCC(C)Nc1ccnc2cc(Cl)ccc12 (stereo not given) | -5.02% [at 10.5 µM] | -2.76% [at 10.5 µM] | -7.12% [at 10.5 µM] | -0.168% [at 10.5 µM] | – | – | – | –
ClC(c1ccccc1)(c1ccccc1)c1ccccc1 | – | – | – | – | inactive | inactive | inactive | inactive
Cc1cccc(C)c1O | – | – | – | – | inactive | inactive | inactive | inactive

Structure (SMILES) | activity, negative = inhibition [1] | activity change, negative = inhibition [2] | activity change, negative = inhibition [3] | activity change, negative = inhibition [4] | Potency [1] | Potency [2] | Potency [3] | Potency [4]
CC1(C)C(O)C(C)(C)C1O (stereo not given) | – | – | – | – | inactive | inactive | inactive | inactive
CCO[Si](CC(C)C)(OCC)OCC | – | – | – | – | inactive | inactive | inactive | inactive
CCCCCCCC | – | – | – | – | inactive | inactive | inactive | inactive
C=CC(=O)OCC(Br)CBr (stereo not given) | – | – | – | – | inactive | inactive | inactive | inactive
CCC(C)(C)C1CCC(OC)CC1 (stereo not given) | – | – | – | – | inactive | inactive | inactive | inactive
C=CC(C)(C)C | – | – | – | – | inactive | inactive | inactive | inactive
C/C=C/C(=O)OCC(C)C | – | – | – | – | inactive | inactive | inactive | inactive
CCCC(=O)OC | – | – | – | – | inactive | inactive | inactive | inactive
CCCCCCCCCC | – | – | – | – | inactive | inactive | inactive | inactive
CC(=O)N1CCN(c2ccc(O)cc2)CC1 | – | – | – | – | inactive | inactive | inactive | inactive
Nc1ccccc1N | – | – | – | – | inactive | inactive | inactive | inactive
CCC(CC)(CC(=O)Nc1cccc(/C=C/c2nc(C3CCC3)cs2)c1)C(=O)O | – | – | – | – | inactive | inactive | inactive | inactive
Cc1cccc(N(C)C(=S)Oc2ccc3c(c2)C2CCC3C2)c1 (stereo not given) | – | – | – | – | inactive | inactive | inactive | inactive
CO/N=C(/C(=O)N[C@@H]1C(=O)N2C(C(=O)O)=C(COC(N)=O)CS[C@H]12)c1ccco1 | – | – | – | – | inactive | inactive | inactive | inactive
CCN(Cc1c(F)cccc1Cl)c1c([N+](=O)[O-])cc(C(F)(F)F)cc1[N+](=O)[O-] | – | – | – | – | inactive | inactive | inactive | inactive
OC[C@@H](O)C(O)[C@@H](O)CO (stereo not given in full) | – | – | – | – | inactive | inactive | inactive | inactive
OC1CCCC1 | – | – | – | – | inactive | inactive | inactive | inactive
CCC(C)C1N=C(C)C(C)S1 (stereo not given) | – | – | – | – | inactive | inactive | inactive | inactive
CC(CO)c1ccccc1 (stereo not given) | – | – | – | – | inactive | inactive | inactive | inactive
Cc1c(F)cc2c(=O)c(C(=O)O)cn3c2c1CCC3C (stereo not given) | – | – | – | – | inactive | inactive | inactive | inactive

Structure (SMILES) | activity, negative = inhibition [1] | activity change, negative = inhibition [2] | activity change, negative = inhibition [3] | activity change, negative = inhibition [4] | Potency [1] | Potency [2] | Potency [3] | Potency [4]
CN1CCC(OC(c2ccccc2)c2ccccc2)CC1 | – | – | – | – | inactive | inactive | inactive | inactive
CN(C)/N=N/c1nc[nH]c1C(N)=O | – | – | – | – | inactive | inactive | inactive | inactive
CC(C)(C)C(=O)OCOP(=O)(COCCn1cnc2c(N)ncnc21)OCOC(=O)C(C)(C)C | – | – | – | – | 30.9 µM (active) | 38.9 µM (active) | 13.8 µM (active) | inactive
CCCCCC#CC(=O)OC | – | – | – | – | inactive | inactive | inactive | inactive
CCCCCCCC/C=C\CCCCCCCC(N)=O | – | – | – | – | inactive | inactive | inactive | inactive
O=C(O)c1ccccc1S | – | – | – | – | inactive | inactive | inactive | inactive
COC[C@H](c1ccc(C(F)(F)F)cc1)N1CCN(C2(C)CCN(C(=O)c3c(C)ncnc3C)CC2)C[C@H]1C | – | – | – | – | inactive | inactive | inactive | inactive
CNC(=O)c1ccccc1 | – | – | – | – | inactive | inactive | inactive | inactive
O=C(CCCCC(=O)Nc1c(I)cc(I)c(C(=O)O)c1I)Nc1c(I)cc(I)c(C(=O)O)c1I | – | – | – | – | inactive | inactive | inactive | inactive
CC(=O)Nc1ccc2c(c1)Cc1cc(NC(C)=O)ccc1-2 | – | – | – | – | inactive | inactive | inactive | inactive
CCCCCCCCCCCCCCCCI | 1.24% [at 23.6 µM] | 1.36% [at 23.6 µM] | 3.93% [at 23.8 µM] | 0.294% [at 23.6 µM] | – | – | – | –
O=c1cc(-c2ccc(O)cc2)oc2cc(O)cc(O)c12 | – | – | – | – | inactive | inactive | inactive | inactive
CC(C)CC=O | – | – | – | – | inactive | inactive | inactive | inactive
CCC(C)(CCC(C)C)C(=O)[O][Sn]([CH3])([CH3])[O]C(=O)C(C)(CC)CCC(C)C (stereo not given) | – | – | – | – | inactive | inactive | inactive | inactive
CN(C)CCN(C)CCN(C)C | – | – | – | – | inactive | inactive | inactive | inactive
O=C(N[C@@H](Cc1ccccc1)[C@@H](O)C(=O)N1C[C@@H](O)[C@@H](O)C1)c1cc2cc(Cl)ccc2[nH]1 | – | – | – | – | inactive | inactive | inactive | inactive
Cn1cc(S(C)=O)c(=O)c2ccc(F)cc21 (stereo not given) | – | – | – | – | inactive | inactive | inactive | inactive
[Na+] | – | – | – | – | inactive | inactive | inactive | inactive
O=C(c1ccc(O)cc1O)c1ccc(O)cc1O | – | – | – | – | inactive | inactive | inactive | inactive
CCN(Cc1ccccc1)c1ccccc1 | – | – | – | – | inactive | inactive | inactive | inactive
